MITF inh: blocks human microphthalmia-associated transcription factor | O75030 | AlphaScreen MITF homodimerization, bead proximity signal | inhibition, % at 2.6 µM | 650,000 compounds, 0.91% hits; in the data active = inhibition above about 50%
TEAD-YAP block: TEAD-YAP interaction inhibition; inhibition, % at 9.12 µM; AID 1259422; 640,000 compounds, 1.4% hits; HEK-TIYL cells, TEAD-Gal4/YAP UAS-luciferase luminescence; in the data active = inhibition above about 32%
FBW7 act: activators of human E3 ligase FBW7; 650,000 compounds, 0.13% hits; normalized activity (activation), % at 26.1 µM; AID 1259310; AlphaScreen FBW7–phospho-cyclin E peptide binding, activator screen; in the data active = normalized activity above about 1.9%;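 note: purified mutant Fbw7 with reduced substrate affinity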
Target sequence (Q969H0 whole entry, looked up): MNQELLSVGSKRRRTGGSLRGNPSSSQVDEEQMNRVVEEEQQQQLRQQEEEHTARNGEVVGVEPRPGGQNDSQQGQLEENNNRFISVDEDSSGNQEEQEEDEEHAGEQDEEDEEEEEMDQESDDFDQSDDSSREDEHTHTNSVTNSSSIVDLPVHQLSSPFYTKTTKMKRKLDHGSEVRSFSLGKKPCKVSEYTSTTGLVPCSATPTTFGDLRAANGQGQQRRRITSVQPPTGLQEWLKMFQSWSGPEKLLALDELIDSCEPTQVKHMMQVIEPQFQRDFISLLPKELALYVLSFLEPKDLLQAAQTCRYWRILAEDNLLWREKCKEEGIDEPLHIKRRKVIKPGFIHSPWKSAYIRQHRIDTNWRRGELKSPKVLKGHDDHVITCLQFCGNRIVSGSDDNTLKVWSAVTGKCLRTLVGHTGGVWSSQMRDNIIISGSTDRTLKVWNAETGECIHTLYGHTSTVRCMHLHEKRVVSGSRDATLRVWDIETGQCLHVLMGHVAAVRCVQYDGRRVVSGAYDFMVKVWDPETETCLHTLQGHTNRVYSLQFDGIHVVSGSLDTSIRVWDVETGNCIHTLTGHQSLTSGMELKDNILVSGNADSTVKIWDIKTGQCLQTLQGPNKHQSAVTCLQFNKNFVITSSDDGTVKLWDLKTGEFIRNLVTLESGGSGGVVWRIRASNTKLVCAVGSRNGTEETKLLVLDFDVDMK
GPR151 ag: activates the human receptor GPR151; Q8TDV0; PathHunter beta-arrestin GPR151 cells, luminescence; activation, % at 11.2 µM; 650,000 compounds, 1% hits; AID 1508602; in the data active = activation above about 4.9%
GPR151 conf act: confirmation of human GPR151 activators | activation, % at 11.2 µM | 6,700 tested, under 10 active | GPR151 PathHunter beta-arrestin cells, luminescence, 90 min; % of EA-reagent control over plate median | shares compounds with GPR151 ag;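 active = mean percent activation across replicates above the confirmation screen cutoff of 4.91%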
GPR119 ag: GPR119 activation, counter-screen for GPR151 activators | shares compounds with GPR151 ag | GPR119 PathHunter beta-arrestin cells, luminescence, 90 min; 0 = compound-well median, 100 = enzyme-acceptor control | activation, % at 11.2 µM | 6,700 compounds, 0.3% hits;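 active = mean percent activation in the counterscreen above 29.09%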;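 note: counterscreen on off-target GPR119 to flag nonselective hits from the GPR151 activator screen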
Large screens that a line does not name were inactive (follow-up assays come after a bar, where shown). The list is not random: actives were taken first. Their share in the collection is about 3.5%.

C/C(N)=C(/C#N)C(=O)CSc1nnc(Nc2ccc(SC(F)F)cc2)s1	none
O=C(COc1ccc(Br)cc1)Nc1ncc(Cc2ccc(F)cc2)s1	GPR151 ag 6.2 | GPR151 conf act inactive | GPR119 ag inactive
CCCC1(C2CCN(Cc3ccc(O)cc3)CC2)NC(=O)N(CC2CCCO2)C1=O (stereo not drawn)	GPR151 ag 6.0 | GPR151 conf act inactive | GPR119 ag inactive
O=C1CCCN1CCn1cnc2c(NCCO)nc(N3CCN(c4ccccn4)CC3)nc21	none
Cc1ccc(C(=O)N/N=C\C(Br)=C\c2ccccc2)cn1	GPR151 ag 5.8 | GPR151 conf act inactive | GPR119 ag inactive
CC(C)n1cnc2c(NCCO)nc(N3CCCC3CO)nc21 (stereo not drawn)	none
O=C(Nc1nc(SCc2ccc(F)cc2)ns1)c1cc(F)c(F)cc1Cl	GPR151 ag 8.4 | GPR151 conf act inactive | GPR119 ag inactive
c1ccc(-n2ncc3c(Nc4cccc5ccccc45)ncnc32)cc1	GPR151 ag 5.7 | GPR151 conf act inactive | GPR119 ag inactive
CC(=O)N1N=C(C)CC1C1=C(C)CCCC1(C)C (stereo not drawn)	none
COc1ccc(-c2noc(-c3cccc(C)c3)n2)cc1	none
COc1cccc(/C(C)=N/NS(=O)(=O)c2ccc(Cl)cc2)c1	GPR151 ag 5.3 | GPR151 conf act inactive | GPR119 ag inactive
CCOC(=O)CNC(=O)c1sc2cc(C)ccc2c1Cl	none
Clc1cnc2nc(-c3cccnc3)[nH]c2c1	none
CCN1CC=C2C(C#N)=C(N)C(C#N)(C#N)C(c3c(OC)ccc4ccccc34)C2C1 (stereo not drawn)	GPR151 ag 5.6 | GPR151 conf act inactive | GPR119 ag inactive
O=C(COc1ccc(Cl)cc1)Nc1ccc2c(c1)C(=O)N(c1ccccc1)C2=O	GPR151 ag 11 | GPR151 conf act inactive | GPR119 ag inactive
CC(=O)c1c(C)[nH]c(C(=O)COc2cc(C)cc(C)c2)c1C	GPR151 ag 5.6 | GPR151 conf act inactive | GPR119 ag inactive
Cc1ccc(NC(=O)CNC(=O)c2c[nH]c3ccccc23)cc1F	GPR151 ag 5.7 | GPR151 conf act inactive | GPR119 ag inactive
COc1ccc(C2C(C(=O)Nc3cc(C)ccc3OC)c3ccccc3C(=O)N2Cc2ccc(F)cc2)cc1 (stereo not drawn)	none
CCOC(=O)C1(CCc2ccccc2)CCN(Cc2ccncc2)CC1	none
COCC(C)NC(=O)c1cc(-c2ccco2)on1 (stereo not drawn)	none
COC(=O)c1cc(NC(=O)c2ccc(F)cc2)c(=O)n2c(=O)c3c(C)c(C)sc3[nH]c12	GPR151 ag 5.4 | GPR151 conf act inactive | GPR119 ag inactive
NNC(=O)CNC(=O)c1ccc(S(=O)(=O)N2CCCC2)cc1	none
COc1ccc(NC(=O)C(C)Sc2ccc(C)cc2)cc1OC (stereo not drawn)	none
Cc1nn(-c2ccc(Nc3ccc(NC(=O)c4cccc(F)c4)cc3)nn2)c(C)c1C	GPR151 ag 7.6 | GPR151 conf act inactive | GPR119 ag inactive
CC(C)N(CCNC(=O)c1cccc(N2CCN(Cc3ccc4c(c3)OCO4)CC2)n1)C(C)C	none
O=C(N/N=C\c1ccc(Br)cc1)c1cc([N+](=O)[O-])cc([N+](=O)[O-])c1	none
COc1cccc(NC2=NCC(=O)N2Cc2ccc(F)cc2)c1	GPR151 ag 6.0 | GPR151 conf act inactive | GPR119 ag inactive
CCc1ccccc1N(CC(=O)Nc1ccccc1Cl)S(C)(=O)=O	GPR151 ag 14 | GPR151 conf act inactive | GPR119 ag inactive
CC1CCN(c2c(NCc3ccc(C(=O)NCCc4ccccc4)cc3)c(=O)c2=O)CC1	GPR151 ag 5.2 | GPR151 conf act inactive | GPR119 ag inactive
C=CCNC(=O)c1ccc2c(=O)n(CC3CCCO3)c(=S)[nH]c2c1 (stereo not drawn)	none
O=C(Nc1cccc(Cl)c1)c1ccc(F)c(S(=O)(=O)N2CCc3ccccc3C2)c1	GPR151 ag 5.4 | GPR151 conf act inactive | GPR119 ag inactive
Cc1ccc(-n2cc(-c3ccccc3)c3c(NC4CCCCCC4)ncnc32)cc1Cl	none
O=C1N=C(N2CCCCC2)S/C1=C\c1ccco1	none
CN(C(=O)c1coc(=O)c2ccccc12)c1ccccc1F	none
Cc1ccc2[nH]c(=O)c(CN(CC3CCCO3)S(=O)(=O)c3ccccc3)cc2c1 (stereo not drawn)	none
Cc1ccsc1CCNc1c(-c2ccccc2)c(=O)c1=O	GPR151 ag 5.2 | GPR151 conf act inactive | GPR119 ag inactive
